The text below walks through data of PubChem BioAssay (Tox21).

Assay [1] in a line: qHTS assay for small molecules that induce genotoxicity in human embryonic kidney cells expressing luciferase-tagged ATAD5 (AID 651632). Also: nearly all actives have a fitted effect of over 15% in size. Also: potency is read from the fitted curve at half-maximal effect. The method in brief:
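DMSO vehicle served as the control. HEK293T reporter cells, 16 hr at 37C, then 30 min Amplite at room temperature; ATAD5 induction is measured as luciferase activity.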
A general note: qHTS replaces the single test concentration by a dilution series.

Assay [2] in a line: qHTS assay for small molecule agonists of the p53 signaling pathway - cell viability (AID 651633; calls by dose curve; also: nearly all actives have a fitted effect of over 30% in size; also: potency is read from the fitted curve at half-maximal effect). The method in brief:
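Viability counter-read: CellTiter-Glo luminescence (30 min, room temperature) in the same p53RE-bla plates. These plates had been exposed to compounds for 16 h at 37 C.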

Assay [3] in a line: qHTS assay for small molecule disruptors of the mitochondrial membrane potential - cell viability (AID 720634; calls by dose curve;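 also: human HepG2 liver cancer cells; series mostly up to about 83 µM; nearly all actives have a fitted effect of over 20% in size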). The method in brief:
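Viability of HepG2 cells is scored from ATP content by luminescence; cells are exposed to compound for 1 hr at 37 C and 5% CO2, then dosed with m-MPI dye before the CellTiter-Glo reagent.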

Assay [4] in a line: qHTS assay for small molecule disruptors of the mitochondrial membrane potential (AID 720635). Also: potency is read from the fitted curve at half-maximal effect. A digest of the protocol: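 Mitochondrial membrane potential tracked with Mito-MPS dye, red aggregates (ex 540/em 590 nm) against green monomers (ex 490/em 535 nm). Compound treatment 1 hr at 37C, dye 30 min in HepG2.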
The nature of assay [5]: qHTS assay to test for compound auto fluorescence at 590 nm (red) in HepG2 cells (AID 720674). The method in brief:
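1 hr compound incubation on HepG2 cells, 37 C, 5% CO2; plate read ex 540 nm / em 590 nm; intensities reported as Rose Bengal sodium equivalents.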

The nature of assay [6]: qHTS assay to test for compound auto fluorescence at 460 nm (blue) in HEK293 cells (AID 720678). A digest of the protocol:
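HEK293 cells (2,000 per well, medium with 10% dialyzed FBS) attached for 4-5 hr at 37C, then received compound and stood overnight at 37C, 5% CO2. Blue fluorescence was read at Ex/Em 405/460 nm and expressed relative to triamterene.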

Assay [7] in a line: qHTS assay to test for compound auto fluorescence at 590 nm (red) in HEK293 cells (AID 720679). A digest of the protocol: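 HEK293 cells (2,000/well, medium with 10% dialyzed FBS) attached for 4-5 hr at 37C, received 23 nL compound and were incubated overnight at 37C, 5% CO2. Red fluorescence was then read at 540/590nm Ex/Em, referenced to Rose Bengal sodium.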
Assay [8] can be described thus: qHTS assay to test for compound auto fluorescence at 535 nm (green) in HepG2 cells (AID 720675).
Assay [9] is described as follows: qHTS assay for small molecules that induce genotoxicity in human embryonic kidney cells expressing luciferase-tagged ATAD5 - cell viability (AID 651634; calls by dose curve; also: nearly all actives have a fitted effect of over 25% in size; also: potency is read from the fitted curve at half-maximal effect). The method in brief: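 Here HEK293T cells with the ATAD5 luciferase reporter are incubated with test compounds for 15.5 hr, and cytotoxicity is then gauged by measuring protease activity in live cells using fluorescence.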

Values without a mark were called inactive. Records with an inconclusive call do not appear. Active and inactive are the calls of the source. Unless noted, calls follow the shape of the dose curve; as a rule, active = well fitted curve in the direction sought with a large enough effect in the repeat runs; inconclusive = weak or mixed curves; inactive = no such curve, though single readings can be large; an effect the other way counts as inactive or inconclusive.
% is scaled to controls: 0 for no effect and ±100 for the full control effect.

As for `Cc1ccccc1S`, the Potency entry in assay [1], in assay [2], in [3], in [4] and in [6] was “inactive” throughout. Also, the call in assay [5] and in assay [7] was inactive.

With `Oc1cccc(Nc2ccccc2)c1`, the Potency entry in [1], in assay [2] and in assay [3] was “inactive” each time. Also, in [4], the Potency is 25.4 µM (active). The result in [5], in assay [8] and in [7] was inactive.

As for `CN(C)CCC=C1c2ccccc2C=Cc2ccccc21`, the Potency result in assay [1], in assay [2], in assay [9] and in [3] was “inactive” each time. The compound was called inactive in assay [5], in assay [8] and in [7].

For the compound `Cc1cc(=O)c2c(O)c3c(O)cc(=O)c4c3c3c(cc(O)c1c23)C(C)(C)C=4O`, the Potency result in [1] and in assay [6] was “inactive” each time. In addition, the results for the Potency in [2], in assay [9] and in assay [4] were 1.06 µM (active), 2.66 µM (active) and 0.473 µM (active), respectively. Moreover, the compound was called inactive in [5] and in assay [7].

As to `O=C(O)c1cccc(-c2noc(-c3ccccc3F)n2)c1`, the figures for the Potency in [1] and in assay [2] were 0.0237 µM (active) and 29.8 µM (active), respectively. The Potency entry in [9], in assay [4] and in assay [6] was “inactive” throughout. The compound was classed as inactive in assay [5], in assay [8] and in assay [7].

For the compound `C=C/C(C)=C/C/C=C(\C)CCC=C(C)C`, the Potency result in assay [1], in assay [2], in assay [9], in [3] and in assay [6] was “inactive” throughout. Also, the result in [8] and in assay [7] was inactive.

For `O=C(Nc1cccc2c(=O)cc(-c3nn[nH]n3)oc12)c1ccc(OCCCCc2ccccc2)cc1`, the Potency entry in assay [1], in assay [2], in assay [9], in assay [3] and in assay [6] was “inactive” in each case. Besides, the outcome in assay [8] and in assay [7] was inactive.

`O=C(O)CCCCCCCCCCCBr`: the Potency result in assay [1], in assay [2], in [3] and in [6] was “inactive” each time. Further, the compound was called inactive in assay [5], in assay [8] and in assay [7].

For `CCCCCCCCCCCCCCN(CCO)CCO`, the Potency result in [1], in assay [9], in [3] and in [6] was “inactive” throughout. The Potency in assay [2] is 48.6 µM (active). The compound was classed as inactive in [8] and in assay [7].

In the case of `OCCN1CCN(CCCN2c3ccccc3Sc3ccc(Cl)cc32)CC1`, the Potency result in [1], in assay [2], in [9] and in assay [3] was “inactive” in each case. For the same compound, the fluorescence, % of triamterene in assay [6] was -0.38% [at 18.6 µM]. Moreover, the fluorescence, % of fluorescent control in assay [7] is -0.0409% [at 18.6 µM].

Take `N#CCc1ccc(Cl)cc1Cl`: the Potency result in [1], in assay [2], in assay [3] and in assay [6] was “inactive” in each case. For the same compound, the compound was called inactive in assay [5], in assay [8] and in assay [7].

As for `CCOC(=O)c1ccc(C#Cc2ccc3c(c2)C(C)(C)CCS3)nc1`, the Potency entry in [1], in [2] and in assay [9] was “inactive” each time. In assay [4], the Potency was 29.8 µM (active). In addition, the compound was classed as inactive in assay [5], in assay [8] and in assay [7].

Consider `CC(C)(c1ccccc1)c1ccccc1`, for which the Potency result in [1], in assay [2], in [9] and in assay [3] was “inactive” throughout. The call in [8] and in assay [7] was inactive.

`CCOc1ccc(Cc2nccc3cc(OCC)c(OCC)cc23)cc1OCC`: the Potency entry in [1], in assay [2] and in assay [3] was “inactive” in each case. For the same compound, the fluorescence, relative to Rose Bengal in assay [5] was 0.4% [at 18.6 µM]. The fluorescence, % of fluorescein control in assay [8] is 0.127% [at 18.6 µM]. For the same compound, the fluorescence, % of triamterene in assay [6] was -0.0249% [at 18.6 µM]. In addition, in [7], the fluorescence, % of fluorescent control was 0.0124% [at 18.6 µM].

`COc1cc(C(=O)NC2CCN(C)CC2)ccc1Nc1ncc2c(n1)N(C1CCCC1)CC(F)(F)C(=O)N2C`: the Potency in assay [1] is 1.58 µM (active); in assay [2], 44.5 µM (active); in assay [9] it was 79.1 µM (active); in assay [4], 44.5 µM (active). The result in [8] and in assay [7] was inactive.

For `Cc1cccc(O)c1N`, the Potency entry in assay [1], in [2], in assay [3] and in assay [6] was “inactive” throughout. Besides, the result in assay [5], in assay [8] and in assay [7] was inactive.

Turning to `CN1C(=O)OC(C)(C)C1=O`, the Potency entry in assay [1], in [2], in assay [9] and in assay [3] was “inactive” throughout. Further, the result in assay [5] and in [7] was inactive.

On to `Cc1ccc(Cl)c(Nc2ccccc2C(=O)O)c1Cl`, for which the Potency result in [1], in [2], in assay [9] and in assay [3] was “inactive” each time. In addition, the result in assay [8] and in [7] was inactive.

Take `CCC(=O)C1CC(C(C)C)CC=C1C` (centres undefined): the Potency entry in [1], in [2], in assay [3], in assay [4] and in [6] was “inactive” throughout. In addition, the outcome in [5], in assay [8] and in [7] was inactive.

Turning to `CCCCC(CC)COP(=O)(O)O` (centres undefined), the Potency result in assay [1] and in assay [6] was “inactive” throughout. The compound was classed as inactive in assay [5], in [8] and in [7].

Consider `c1ccc2sc(SN(C3CCCCC3)C3CCCCC3)nc2c1`, for which the Potency result in assay [1], in assay [9] and in [6] was “inactive” each time. In addition, the outcome in [5], in assay [8] and in [7] was inactive.

For `COC(=O)C1=C(C)NC(C)=C(C(=O)O[C@@H]2CCCN(Cc3ccccc3)C2)[C@@H]1c1cccc([N+](=O)[O-])c1`, the Potency entry in assay [1], in assay [2] and in [6] was “inactive” throughout. In addition, the Potency in assay [4] is 13.3 µM (active). The result in [5], in assay [8] and in [7] was inactive.

Regarding `Brc1cc(Br)c(Oc2cc(Br)c(Br)cc2Br)cc1Br`, the Potency result in assay [1], in assay [9] and in [3] was “inactive” each time. The compound was called inactive in assay [5], in assay [8] and in [7].

For `CCOC(=O)OC(C)OC(=O)[C@@H]1N2C(=O)[C@@H](NC(=O)[C@H](N)c3ccccc3)[C@H]2SC1(C)C` (some centres undefined), the Potency entry in assay [1] and in assay [3] was “inactive” in each case. Further, in assay [5], the fluorescence, relative to Rose Bengal is -0.696% [at 18.6 µM]. Also, the fluorescence, % of triamterene in assay [6] is 0.659% [at 18.6 µM]. Further, the fluorescence, % of fluorescent control in assay [7] is 0.375% [at 18.6 µM].

For `CN1CC(=O)N2[C@H](c3ccc4c(c3)OCO4)c3[nH]c4ccccc4c3C[C@@H]2C1=O`, the Potency entry in assay [1], in [9], in [3] and in assay [6] was “inactive” each time. Besides, the outcome in assay [5] and in assay [7] was inactive.

For the compound `CC(=O)N/N=C/c1ccc([N+](=O)[O-])o1`, the Potency result in [1], in assay [9] and in assay [3] was “inactive” in each case. The compound was called inactive in assay [5], in assay [8] and in [7].

Turning to `O=C1C(=O)c2ccccc2C(O)=C1C1CCC(c2ccc(Cl)cc2)CC1` (centres undefined), the Potency result in [1], in assay [9] and in [3] was “inactive” throughout. In addition, the fluorescence, relative to Rose Bengal in assay [5] was -0.463% [at 18.6 µM]. Further, the fluorescence, % of triamterene in [6] was 0.0437% [at 18.6 µM]. In addition, the fluorescence, % of fluorescent control in assay [7] was 0.421% [at 18.6 µM].

Consider `CCCC(C(=O)OCCN(CC)CC)(c1ccccc1)c1ccccc1`, for which the Potency entry in assay [1], in assay [2], in assay [3] and in assay [6] was “inactive” throughout. The call in [5], in assay [8] and in assay [7] was inactive.
